In PubChem BioAssay AID624111 (Johns Hopkins Ion Channel Center, 2012):
In all, about 4,000 compounds went through this assay and about 60 (2%) were called active.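 How the source made its calls: active means duplicate-averaged calcium fluorescence ratio at least three times the standard deviation of buffer wells, a nonspecific response in parental cells; inactive means the rest.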 The entries come from a sample that favours actives as a whole.

Test: calcium flux effects in cells lacking MrgX1 – parental HEK293 cells, Fluo-4 calcium flux, counter-screen for MrgX1 antagonist project, confirmation (AID 624111)
Conditions: parental HEK293, Fluo-4 calcium fluorescence, FDSS; at 10 µM

**Q.** Which fluorescence ratio F(max-min)/F0 does the source give for `COC(=O)c1c(NC(=O)c2c(Cl)cnn2C)sc(C)c1C` here?
**A.** inactive

**Q.** For `Cc1c(C(=O)N2CCN(c3ccc(F)cc3)CC2)oc2c1C(=O)CCC2`, which fluorescence ratio F(max-min)/F0 is on record?
**A.** inactive

**Q.** Which fluorescence ratio F(max-min)/F0 does the source give for `O=C(CN1CCN(c2ccc(Cl)cc2)CC1)N1CCCC1` here?
**A.** inactive

**Q.** With `C=CCOc1cccc(C2C(C(=O)c3ccc(C)o3)=C(O)C(=O)N2c2nnc(C)s2)c1` (stereo unspecified) as the compound, how does the fluorescence ratio F(max-min)/F0 read?
**A.** inactive

**Q.** With `CC1(C(=O)O)CCC(C(=O)Nc2ccc(Cl)c(Cl)c2)C1(C)C` (stereo unspecified) as the compound, how does the fluorescence ratio F(max-min)/F0 read?
**A.** inactive

**Q.** Which fluorescence ratio F(max-min)/F0 does the source give for `CN(CC(=O)Nc1ccccc1Cl)C(=O)COc1cccc2c1OC(C)(C)C2` here?
**A.** inactive

**Q.** For `Cc1ccc2nc(-c3ccc(NC(=O)CN(C)S(=O)(=O)c4ccccc4)cc3)sc2c1`, which fluorescence ratio F(max-min)/F0 is on record?
**A.** inactive

**Q.** Which fluorescence ratio F(max-min)/F0 does the source give for `CCOC(=O)Cc1csc(SCc2cc(=O)oc3cc(O)ccc23)n1` here?
**A.** inactive

**Q.** Which fluorescence ratio F(max-min)/F0 does the source give for `CCN(CC)c1ccc2oc(=O)c(C)nc2c1` here?
**A.** 0.549 (active)

**Q.** For `Nc1cc(OC(=O)c2ccccc2Br)nn1S(=O)(=O)c1ccccc1`, which fluorescence ratio F(max-min)/F0 is on record?
**A.** inactive

**Q.** For `CC(=O)N1c2ccc(S(=O)(=O)N3CCCC(C(=O)Nc4cccc(Cl)c4)C3)cc2CC1C` (stereo unspecified), which fluorescence ratio F(max-min)/F0 is on record?
**A.** inactive

**Q.** Which fluorescence ratio F(max-min)/F0 does the source give for `O=C(c1ccc(OC2CCN(C(=O)c3cccnc3)CC2)cc1)N1CCCCCC1` here?
**A.** inactive

**Q.** Which fluorescence ratio F(max-min)/F0 does the source give for `Cc1ccc(-n2cnc3ncnc(-c4ccccc4)c32)cc1` here?
**A.** inactive

**Q.** With `Cc1ccnc(NC(=O)C(C)N2C(=O)c3ccccc3C2=O)c1` (stereo unspecified) as the compound, how does the fluorescence ratio F(max-min)/F0 read?
**A.** inactive

**Q.** For `Nc1ccc(Oc2ccc(Cl)cc2)cc1`, which fluorescence ratio F(max-min)/F0 is on record?
**A.** inactive

**Q.** With `O=C(Nc1ccc(Cl)cc1)Nc1ccc(Oc2cccnc2)nc1` as the compound, how does the fluorescence ratio F(max-min)/F0 read?
**A.** inactive

**Q.** With `COc1ccc(C(=O)NNC(=S)NC(=O)c2ccccc2)cc1` as the compound, how does the fluorescence ratio F(max-min)/F0 read?
**A.** inactive

**Q.** With `CC(C)CC(=O)N/C(N)=N/c1nc2ccccc2s1` as the compound, how does the fluorescence ratio F(max-min)/F0 read?
**A.** inactive

**Q.** For `Cc1ccc(N/C(N)=N/c2nc(C(F)(F)F)cc(C(F)(F)F)n2)cc1`, which fluorescence ratio F(max-min)/F0 is on record?
**A.** inactive

**Q.** With `CCS(=O)(=O)c1ccc2c(c1)N(S(=O)(=O)c1ccccc1)CC(C(=O)O)O2` (stereo unspecified) as the compound, how does the fluorescence ratio F(max-min)/F0 read?
**A.** inactive

**Q.** Which fluorescence ratio F(max-min)/F0 does the source give for `Cc1cccc(NC(=O)C(C)N2C(=O)C3C4CC(C(Br)C4Br)C3C2=O)c1` (stereo unspecified) here?
**A.** inactive

**Q.** With `CCC1CCCCN1CCNC(=O)c1[nH]c(C)c(C(C)=O)c1C` (stereo unspecified) as the compound, how does the fluorescence ratio F(max-min)/F0 read?
**A.** inactive

**Q.** For `CCOc1ccccc1C1CC(c2ccc(Cl)cc2)Nc2nc(N)nn21` (stereo unspecified), which fluorescence ratio F(max-min)/F0 is on record?
**A.** inactive

**Q.** Which fluorescence ratio F(max-min)/F0 does the source give for `COCC(C)NC(=O)c1ccc(Cl)c(Cl)c1` (stereo unspecified) here?
**A.** inactive

**Q.** For `CC1(C)CC2CC(C)(CN2c2ncnc3ccc(Br)cc23)C1` (stereo unspecified), which fluorescence ratio F(max-min)/F0 is on record?
**A.** inactive

**Q.** Which fluorescence ratio F(max-min)/F0 does the source give for `O=C(c1cccc(S(=O)(=O)Nc2ccccc2Cl)c1)N1CCN(C(=O)c2ccco2)CC1` here?
**A.** inactive

**Q.** Which fluorescence ratio F(max-min)/F0 does the source give for `COc1ccccc1Oc1nc(-c2cccnc2)nc2ccccc12` here?
**A.** inactive

**Q.** Which fluorescence ratio F(max-min)/F0 does the source give for `C=CCNC(=O)c1cc(-c2ccccc2O)on1` here?
**A.** inactive

**Q.** Which fluorescence ratio F(max-min)/F0 does the source give for `Cc1ccc(Cc2cnc(N)s2)o1` here?
**A.** inactive

**Q.** With `CCCc1[nH]nc2c1C(c1ccc(Br)s1)C(C#N)=C(N)O2` (stereo unspecified) as the compound, how does the fluorescence ratio F(max-min)/F0 read?
**A.** inactive

**Q.** For `Cc1cccc(NC(=O)COc2ccccc2C)n1`, which fluorescence ratio F(max-min)/F0 is on record?
**A.** inactive

**Q.** Which fluorescence ratio F(max-min)/F0 does the source give for `COc1ccc(C(=O)NC(=S)NNC(=O)c2c(-c3ccccc3)noc2C)cc1` here?
**A.** inactive

**Q.** Which fluorescence ratio F(max-min)/F0 does the source give for `Cc1ccc(NC2(C#N)C(=O)Nc3ccccc32)cc1` (stereo unspecified) here?
**A.** inactive

**Q.** For `C=CCSc1nc(Cc2ccc(Cl)cc2)nc2ccccc12`, which fluorescence ratio F(max-min)/F0 is on record?
**A.** inactive

**Q.** With `CCOC(=O)N1CCN(C(=O)COCc2cc(-c3ccc4c(c3)OCO4)on2)CC1` as the compound, how does the fluorescence ratio F(max-min)/F0 read?
**A.** inactive

**Q.** Which fluorescence ratio F(max-min)/F0 does the source give for `O=C(Nc1ccccc1)c1nnsc1S(=O)(=O)c1ccc(Cl)cc1` here?
**A.** inactive

**Q.** With `Cc1ccc(C(C(=O)NC2CCCCC2)N(C(=O)c2csnn2)C2CC2)o1` (stereo unspecified) as the compound, how does the fluorescence ratio F(max-min)/F0 read?
**A.** inactive

**Q.** Which fluorescence ratio F(max-min)/F0 does the source give for `Cc1c(C)c2c(OCC(=O)N[C@@H](C(=O)O)c3ccccc3)cc3c(c2oc1=O)CCC(C)(C)O3` here?
**A.** inactive

**Q.** With `CC(C)(C)Nc1c(-c2cccs2)nc2ccccn12` as the compound, how does the fluorescence ratio F(max-min)/F0 read?
**A.** inactive

**Q.** For `CCCCOC(=O)CNc1nnc(SCC(=O)OCC)[nH]c1=O`, which fluorescence ratio F(max-min)/F0 is on record?
**A.** inactive

**Q.** Which fluorescence ratio F(max-min)/F0 does the source give for `Cc1ccc(-n2[nH]c(C)c(/C=N/N3C(=O)c4cccc5cccc(c45)C3=O)c2=O)cc1` here?
**A.** inactive

**Q.** With `CCc1ccc2nc3sc(C(=O)Nc4nnc(CC)s4)c(N)c3cc2c1` as the compound, how does the fluorescence ratio F(max-min)/F0 read?
**A.** 0.589 (active)

**Q.** For `O=C(Nc1ccccc1N1CCCCC1)c1ccc2nccnc2c1`, which fluorescence ratio F(max-min)/F0 is on record?
**A.** inactive

**Q.** For `O=C(CCN1CCc2ccccc2C(O)(c2ccccc2)C1)c1ccc2c(c1)OCCO2` (stereo unspecified), which fluorescence ratio F(max-min)/F0 is on record?
**A.** inactive

**Q.** With `Cc1ccc(Nc2nc(-c3ccc(O)cc3O)cs2)nc1` as the compound, how does the fluorescence ratio F(max-min)/F0 read?
**A.** inactive

**Q.** For `O=C(Cc1ccccn1)c1ccc(O)cc1O`, which fluorescence ratio F(max-min)/F0 is on record?
**A.** inactive

**Q.** Which fluorescence ratio F(max-min)/F0 does the source give for `COc1cc(C(F)(F)F)nc2c(Br)c(C(C)(C)C)nn12` here?
**A.** inactive

**Q.** With `COc1ccc(C2SCCN2S(=O)(=O)c2ccccc2)cc1OC` (stereo unspecified) as the compound, how does the fluorescence ratio F(max-min)/F0 read?
**A.** inactive

**Q.** With `CCOc1ccc(NC(=O)CCNC(=O)c2ccc(Br)cc2)cc1` as the compound, how does the fluorescence ratio F(max-min)/F0 read?
**A.** inactive

**Q.** With `COC(=O)Cn1c(O)c(N=NC(=O)OC)c2ccccc21` as the compound, how does the fluorescence ratio F(max-min)/F0 read?
**A.** inactive

**Q.** With `Cc1ccc2c(C)c(C(=O)N(C)CCC3CCCCO3)oc2c1C` (stereo unspecified) as the compound, how does the fluorescence ratio F(max-min)/F0 read?
**A.** inactive

**Q.** Which fluorescence ratio F(max-min)/F0 does the source give for `O=C1Cc2ccccc2Sc2ccc(Cl)cc21` here?
**A.** inactive

**Q.** With `CCOC(=O)Nc1ccc2c(c1)N(C(=O)CCN1CCN(CCO)CC1)c1ccccc1CC2` as the compound, how does the fluorescence ratio F(max-min)/F0 read?
**A.** inactive

**Q.** Which fluorescence ratio F(max-min)/F0 does the source give for `O=C(Nc1ccccc1N1CCOCC1)c1csc2c1CCCC2` here?
**A.** inactive

**Q.** With `CC(C)OCCCNc1ncnc2c1[nH]c1ccc(F)cc12` as the compound, how does the fluorescence ratio F(max-min)/F0 read?
**A.** inactive

**Q.** Which fluorescence ratio F(max-min)/F0 does the source give for `COC(=O)c1sccc1NS(=O)(=O)c1ccc(F)cc1F` here?
**A.** inactive

**Q.** With `NC(=O)c1c(Nc2nc3c(F)cccc3s2)sc2c1CCCC2` as the compound, how does the fluorescence ratio F(max-min)/F0 read?
**A.** inactive

**Q.** Which fluorescence ratio F(max-min)/F0 does the source give for `CC(=O)N(C)c1ccc(NC(=O)C(F)(F)F)cc1` here?
**A.** inactive

**Q.** Which fluorescence ratio F(max-min)/F0 does the source give for `COc1ccc(C(=O)Nc2c(N)nc(SCC(=O)N3CCC(C)CC3)[nH]c2=O)cc1OC` here?
**A.** inactive

**Q.** Which fluorescence ratio F(max-min)/F0 does the source give for `CCOC(=O)c1[nH]c2ccc(C)cc2c1N=C(C)N(C)C` here?
**A.** inactive

**Q.** For `Brc1ccccc1C1Nc2cccc3cccc(c23)N1`, which fluorescence ratio F(max-min)/F0 is on record?
**A.** inactive
